Screening data deposited in PubChem BioAssay by The Scripps Research Institute Molecular Screening Center.
Compounds with a hit are over-represented: about 3.4% of the library has one in this group of screens.
FBW7 activator – FBW7 E3 ligase activators, primary screen, biochemical, AlphaScreen, human; AlphaScreen FBW7–phospho-cyclin E peptide binding, activator screen; 650,000 compounds, 0.13% hits; normalized activity (activation), % at 26.1 µM; AID 1259310, 2017; in the data active means normalized activity above about 1.9%;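 further: purified mutant Fbw7 with reduced substrate affinity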
GPR151 ag – activators of human GPR151, primary screen, cell-based, PathHunter beta-arrestin, luminescence; 650,000 compounds, 1% hits; G-protein coupled receptor 151 (Homo sapiens), Q8TDV0; activation, % at 11.2 µM; PathHunter beta-arrestin GPR151 cells; in the data active means activation above about 4.9%
Target sequence (Q8TDV0 whole entry, looked up): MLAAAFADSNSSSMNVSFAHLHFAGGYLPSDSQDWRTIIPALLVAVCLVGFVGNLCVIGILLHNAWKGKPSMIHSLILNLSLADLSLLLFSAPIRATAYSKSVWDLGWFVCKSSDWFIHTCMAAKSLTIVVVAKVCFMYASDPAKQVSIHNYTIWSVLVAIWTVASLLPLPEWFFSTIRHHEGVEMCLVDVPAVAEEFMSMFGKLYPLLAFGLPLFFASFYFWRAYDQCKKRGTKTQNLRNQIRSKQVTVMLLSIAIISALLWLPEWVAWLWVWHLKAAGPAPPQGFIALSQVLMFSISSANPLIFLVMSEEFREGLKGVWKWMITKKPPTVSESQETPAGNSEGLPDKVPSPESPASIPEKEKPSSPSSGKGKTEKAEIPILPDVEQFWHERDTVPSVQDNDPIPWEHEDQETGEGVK
MITF inh – MITF inhibitors, primary screen, biochemical, AlphaScreen, human. 650,000 compounds, 0.91% hits. inhibition, % at 2.6 µM. AlphaScreen MITF homodimerization, bead proximity signal. AID 1259374, 2018. Microphthalmia-associated transcription factor (Homo sapiens), O75030; in the data active means inhibition above about 50%
TEAD-YAP inh – TEAD-YAP interaction inhibition, primary screen, TEAD-YAP interaction inhibitor project, luminescence, HEK-TIYL cells. TEAD-Gal4/YAP UAS-luciferase luminescence. 640,000 compounds, 1.4% hits. inhibition, % at 9.12 µM; in the data active means inhibition above about 32%
Numbers stand for hits; n = inactive; x = not tested or not shown.

SMILES | FBW7 activator | GPR151 ag | MITF inh | TEAD-YAP inh
CCCC(=O)NC(c1cccs1)c1ccc2cccnc2c1O (stereo unspecified) | n | n | n | 86
CCCCNc1c(C(=O)OCC)cnc2ccc(OCC)cc12 | n | n | n | n
CCOc1ccc2nc(NC(=O)C(C)(C)C)sc2c1 | n | n | n | 63
CC(C)CC(NCC(O)Cn1c2ccccc2c2ccccc21)C(=O)O (stereo unspecified) | n | n | n | n
COc1ccc(/C=C2/C(=O)NC(=O)N(Cc3ccccc3)C2=O)cc1OC | n | n | n | n
Cc1ccc(C(=O)O/N=C(\N)c2ccccc2)c(Cl)c1 | n | n | n | 74
COc1cc(OC)cc(C(=O)NCc2ccc(C(C)(C)C)cc2)c1 | n | n | n | 43
CCOC(=O)C(NC(=O)CC)(Nc1sc2c(c1C(=O)OC)CCN(C)C2)C(F)(F)F (stereo unspecified) | 3.4 | n | n | n
CCOCCOC(=O)c1[nH]c2c(c1C)C(=O)CC(c1ccccc1)C2 (stereo unspecified) | n | n | n | 49
Cc1cc(N2CCCC2)nc(Nc2ccc(NS(=O)(=O)c3ccc(F)cc3)cc2)n1 | n | n | n | 57
Cc1ccc(-c2cc(C(=O)NN)c3ccccc3n2)cc1 | n | n | n | n
Oc1c(C(Nc2ccccn2)c2ccco2)ccc2cccnc12 (stereo unspecified) | n | n | n | 63
CS(=O)(=O)c1cnc2ncnn2c1C1CCCN(C(=O)Cc2ccccc2F)C1 (stereo unspecified) | n | n | n | n
Cc1ccc(NS(=O)(=O)c2cc([N+](=O)[O-])ccc2NN)c(C)c1 | n | n | n | n
CCOC(=O)c1c(C)c(C(=O)Nc2ccc(OC)cc2OC)c(C)n1CC | n | n | n | 46
COc1cccc(NC(=O)CCC2CCN(Cc3ccc(OC(C)C)c(CO)c3)CC2)c1 | n | n | n | n
COc1cc(C)ccc1OCc1cc(C(=O)N2CCCCCC2)no1 | n | n | n | n
Cc1ccc(-c2ncn(-c3ccc(Nc4cc(Nc5ccccc5C(N)=O)c(C)cn4)cc3)n2)cn1 | n | n | n | 37.6
O=C(Nc1cccc(F)c1)c1cccn(OCc2ccccc2F)c1=O | n | n | n | n
CCN1CC=C2C(C#N)=C(N)C(C#N)(C#N)C(c3ccsc3)C2C1 (stereo unspecified) | n | n | n | n
CN(C)CCCSC(=N)N | n | n | n | x
O=C(Nc1cc(C(F)(F)F)ccc1Cl)c1ccc(Cl)c([N+](=O)[O-])c1 | n | n | n | 45
O=C(Nc1ncc(Cc2ccccc2Cl)s1)c1cccc2ccccc12 | n | n | n | 35.2
Cc1nc(C)n(-c2ccc(Nc3nccc(-c4cccc(-n5ccnn5)c4)n3)cc2)n1 | n | n | n | 43.8
COc1ccc(CCNc2nc(-c3ccc(N4CCOCC4)nc3)nc3c2ncn3-c2ccsc2)cc1 | n | n | n | n
SMILES | FBW7 activator | GPR151 ag | MITF inh | TEAD-YAP inh
CN(C)c1ccc(C(=O)/C=C/c2ccccc2)cc1 | n | n | n | n
CC(Oc1ccc(Br)cc1)C(=O)O/N=C(\N)c1ccc([N+](=O)[O-])cc1 (stereo unspecified) | n | n | n | n
CCOc1ccc(NC(=O)C2CCN(c3nc4ccc(OCC)cc4s3)CC2)cc1 | n | n | n | n
O=C(N/N=C\c1ccc([N+](=O)[O-])c(O)c1)c1ccc(Br)cc1 | n | n | n | n
Cc1ccc(C(NC(=O)c2ccccc2)c2ccc3cccnc3c2O)cc1 (stereo unspecified) | n | n | n | n
COCCN=C1NN=C(c2ccc(NC(=O)CC(C)C)cc2)CS1 | n | n | n | n
O=C(CCS(=O)(=O)c1cccc2nonc12)Nc1ccc(OC(F)(F)F)cc1 | n | n | n | n
COc1cccc(/C=C2\CN(C)C/C(=C\c3cccc(OC)c3OC)C2=O)c1OC | n | n | n | 33.0
CC(C)N(C)Cc1nnnn1CC(=O)NCC(c1ccccc1)c1ccccc1 | n | n | n | n
COc1ccc(N/C=C(\C#N)C(N)=S)cc1OC | n | n | n | 37.9
Cc1ccc(Nc2nc(CSc3nnnn3-c3ccccc3)cs2)cc1 | n | n | n | n
Cn1nnnc1Sc1ccc([N+](=O)[O-])cc1C(=O)Nc1ccc(C(F)(F)F)cc1 | n | n | n | 50
COc1ccc(NCC(=O)n2nc(C)cc2C)cc1 | n | n | n | n
CCCNc1nc(N2CCCC2CO)nc2c1ncn2-c1ccccc1 (stereo unspecified) | n | n | n | 37
NNc1ncnc2sc3c(c12)CCCCC3 | n | n | n | n
CN1CCN(c2ncn(-c3ccc(Nc4nccc(-c5cc(C#N)cc(N6CCC(O)CC6)c5)n4)cc3)n2)CC1 | n | n | n | 42.4
O=C(Cc1ccccc1)Nc1cnn(-c2cccc(C(=O)NC3CCCc4ccccc43)c2)c1 (stereo unspecified) | n | n | n | n
COc1cccc(C2=NN3C(C2)c2cccc(OC)c2OC3c2ccc(F)c(F)c2)c1 (stereo unspecified) | n | n | n | n
O=C1OC(c2ccc(Cl)cc2)=N/C1=C/c1ccccc1OC(=O)c1ccc(Br)cc1 | n | n | n | n
O=C1NC(=Nc2ccc(O)cc2)S/C1=C/C=C/c1ccco1 | n | n | n | 37.9
CC(C)n1cnc2c(NCc3ccccc3)nc(Nc3cccc(N(C)C)c3)nc21 | n | n | n | n
CCOc1ccc(N=Cc2c(C)[nH]n(-c3ccccc3)c2=O)cc1 | n | n | n | n
CCCc1oc2ccc(NS(=O)(=O)c3ccc(Br)cc3)cc2c1C(=O)OCC | n | n | n | 42
COc1cc(/C=C(\C#N)C(=O)Nc2ccc(F)cc2)cc([N+](=O)[O-])c1O | n | n | n | 36.6
COc1ccc(C(=O)Nc2sc3c(c2C(N)=O)CCC(C(C)(C)C)C3)cc1[N+](=O)[O-] (stereo unspecified) | n | n | n | n
SMILES | FBW7 activator | GPR151 ag | MITF inh | TEAD-YAP inh
CCN1/C(=C/c2ccc3cc(C)ccc3[n+]2C)Sc2ccc3ccsc3c21 | n | n | n | 76.5
COc1cc(NC(=O)c2cccc(-n3cc(NC(=O)Nc4ccccc4)cn3)c2)cc(OC)c1OC | n | n | n | 36.6
COc1ccc(/C=C2\C=C(c3ccccc3)N(c3ccc(Nc4ccccc4)cc3)C2=O)cc1Br | n | n | n | n
O=C(c1ccccc1)N1CCN(C(=O)c2cccc(F)c2)CC1 | n | n | n | n
Cc1cc(C(=O)N/N=C/c2ccccc2O)n[nH]1 | n | n | n | n
CN1CCN(C(c2ccc(F)cc2)c2ccc3cccnc3c2O)CC1 (stereo unspecified) | n | n | n | 84
COc1ccc2cc(S(=O)(=O)n3cnc4cc(C)c(C)cc43)ccc2c1 | n | n | n | 67.0
COc1ccccc1-c1cc(C(F)(F)F)nc(S(=O)(=O)CCCC(=O)Nc2c(F)cc(F)cc2Br)n1 | n | n | n | n
O=C1OC(c2cccc(Cl)c2)=N/C1=C\c1ccccc1 | n | n | n | 73
Cc1cccc(-n2cc(-c3ccccc3)c3c(NC4CC(C)CC(C)(C)C4)ncnc32)c1 (stereo unspecified) | n | n | n | n
CN(C)c1ccc(C(=O)Nc2ccccc2C(N)=O)cc1 | n | n | n | 51.9
